These entries were drawn from the full list.
aSyn UTR act = Activators via SNCA 5'UTR binding, MLPCN; actives 7.1% (n = 300,000); alpha-synuclein 5'UTR reporter, activators screen; activity score, % (tested at 7.5 µM), hits read low; in the data active = activity score below about -60%
The depositor's hits bear a star.

SMILES	aSyn UTR act
Cc1ccccc1Nc1nnc(SCC(=O)Nc2ccccc2[N+](=O)[O-])s1	-81.3*
Cc1ccc(NC(=O)CN(C)S(=O)(=O)c2cccs2)cc1F	-63.8*
O=C(c1ccc(F)cc1)c1cc2ccc(O)cc2oc1=O	-62.5*
COc1ccc(-c2cn3c(C)c(C(=O)NC(C)(C)C)sc3n2)cc1	-229.2*
COc1cc2c(cc1NC(=O)c1ccccc1F)CCCC2	-270.3*
CC(=O)N1CCc2cc(N=NC3=C(O)CCCC3=O)ccc21	-100.2*
Cc1ccc(O)c(NC(=O)CSc2ccc(Cl)cc2)c1	-177.1*
COc1ccc(-c2cnnc(N/N=C/c3ccc(O)c(OC)c3)n2)cc1	-95.1*
CC(=O)n1cc(/C=N/NC(=O)c2ccc(Cl)cc2)c2ccccc21	-69.1*
O=C(N/N=C/C(Br)=C/c1ccccc1)c1ccccc1[N+](=O)[O-]	-75.9*
CNC(=O)NC(=O)C(C)OC(=O)c1c2c(nc3ccccc13)/C(=C/c1cccs1)CC2 (stereo not given)	-143.0*
CC(C)=NNc1nc(-c2ccccc2)cs1	-181.9*
CCOc1ccc(NC(=O)c2cccc3c2C(=O)N(Cc2cccnc2)C3)cc1	-110.7*
CCOC(=O)N1CCN(c2ncnc3c2cnn3-c2ccc(Cl)cc2)CC1	-85.7*
O=C(Nc1ccc(Br)cc1)c1ccco1	-154.1*
COc1ccc(C(=O)CCNc2ccc(F)cc2)cc1	-114.2*
O=C(Nc1ccc2c(c1)OCO2)c1ccc(Cl)s1	-194.4*
Cc1ccc(S(=O)(=O)N(C)c2ccc(OCC(=O)Nc3nc(-c4ccccc4)cs3)cc2)cc1	-73.3*
Cc1ccc(NC(=O)c2sc(N)nc2C)cc1	-185.4*
CN(C)c1ccc(N=Nc2ccc(S(N)(=O)=O)cc2)cc1	-95.9*
COc1ccc(-c2nnc(SCCc3ccccc3)n2N)cc1	-82.5*
O=C(NCc1ccccn1)Nc1ccc2c(c1)OCO2	-91.9*
O=C(NCCc1ccccc1)C1=COCCO1	-129.0*
O=C(NCCc1ccccc1)c1ccc(Br)o1	-93.1*
CC(=O)c1ccc(NC(=O)Nc2ccc3c(c2)nc(C)n3C)cc1	-147.8*
SMILES	aSyn UTR act
O=C(CSc1nnc(-c2cccc(F)c2)o1)N1CCOCC1	-75.4*
CCOc1cc(/C=N/Nc2ncnc(Cl)c2N)ccc1O	-88.9*
Nc1ccc(C(=O)N/N=C/c2cn(Cc3ccc(F)cc3)c3ccccc23)cc1	64.3
CCC(NC(=O)Nc1nnc(C(F)(F)F)s1)(C(F)(F)F)C(F)(F)F	108.9
C/C(CC(=O)Nc1ccc(F)cc1F)=N\NC(=O)C(=O)N1CCCCC1	-68.3*
CSc1ccc2c(c1)N(CCC1CCCCN1C)c1ccccc1S2 (stereo not given)	109.5
Cc1ccc(Cn2ccc(NC(=O)c3nn(C)cc3Cl)n2)cc1	-112.4*
COc1ccccc1-n1cnc2sc(-c3ccccc3)cc2c1=O	-142.3*
O=[N+]([O-])c1ccccc1N/N=C\c1ccccc1Cl	-209.1*
CCC(SC1=Nc2ccccc2C2=NC(CC(C)C)C(=O)N12)C(=O)Nc1ccc2c(c1)OCO2 (stereo not given)	-64.0*
COc1ccc(NC(=O)c2cc3cccc(OC)c3oc2=Nc2ccc(C(=O)O)cc2)cc1OC	-116.3*
O=C(Nc1ccc(C(F)(F)F)cc1)c1ccccc1Br	-81.7*
S=C(NCc1ccc(Cl)c(Cl)c1)Nc1ccc2c(c1)OCO2	-109.9*
CC(C)CSc1nc2ccccc2[nH]1	-95.2*
O=C(CNC(=O)c1ccccc1C(=O)O)c1ccccc1	-126.8*
O=C(Nc1ccc(NC(=O)C2CC2)nc1)c1cccs1	-95.7*
COc1cc(C(=O)Nc2ccc(C(C)=O)cc2)c(Br)c(OC)c1OC	-83.3*
COC(=O)c1cc(NC(=O)/C=C/c2ccccc2)ccc1O	-140.5*
COc1cc(OC)cc(C(=O)NC(=S)NNC(=O)c2cnccn2)c1	73.2
COc1cc2cc(C#N)c(SCC(=O)N3CCOCC3)nc2cc1OC	-74.4*
NC(=O)c1ccsc1NC(=O)CCc1ccccc1	-152.6*
COc1ccc(O)c(-c2cc(-c3cccs3)[nH]n2)c1	-125.5*
COc1ccc(-c2cc(C(=O)Nc3ccc(C)cc3)no2)cc1	-70.8*
O=C(Nc1ccc(Cc2ccncc2)cc1)c1ccco1	-74.6*
CCOc1ccc(/C=C2\SC(=S)N(CCC(=O)O)C2=O)cc1	114.6
SMILES	aSyn UTR act
COc1c(O)ccc(/C=C(\C#N)c2nc3ccccc3[nH]2)c1[N+](=O)[O-]	-92.0*
Cc1cc2nc(-c3ccc(SCc4ccc(C(=O)O)cc4)nc3)[nH]c2cc1C	-160.0*
Cc1ccc(NC(=O)C2C3CCCCC32)cc1[N+](=O)[O-] (stereo not given)	-98.6*
COC(=O)Cc1c(C)c2ccc(OC3CCCCC3=O)c(C)c2oc1=O (stereo not given)	-65.1*
Cc1cc(N2C(=O)C(O)=C(C(=O)c3cc4ccccc4o3)C2c2ccc(OC(C)C)cc2)no1 (stereo not given)	-90.7*
Cc1ccc(C(=O)NCCOc2cccc(C)c2)cc1	-110.7*
O=C(N/N=C1\C(=O)c2cccc3cccc1c23)c1ccc(O)cc1	-136.6*
CC(C)(C)c1ccc(NC(=O)COC(=O)C2(C)CC2(Cl)Cl)cc1 (stereo not given)	-138.1*

Screening data from PubChem BioAssay.
